Assay results published in PubChem BioAssay (NCATS).
Values joined by “and” are separate entries in the source; they are usually repeats but may differ in a detail not shown here. Equal entries are not always repeated. Inconclusive results are not listed. More than one record can exist for a structure, and the calls need not agree. A number with no mark means an inactive call. Active and inactive are the calls of the source. The call rests on the fitted dose curve; in most records, active means well fitted curve in the direction sought with a large enough effect; inconclusive means small, poorly fitted or top-dose-only effect, or another doubt; inactive means no such curve, though single readings can be large or run the other way.

experiment: qHTS Assay for Identifying Gametocytocidal Compounds (AID 743244);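 on max response: actives lower the fluorescent signal which means gametocytes are killed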; details: P. falciparum 3D7 stage III-V gametocytes, alamarBlue, 72 h; max response: hits give low values
Text: Malaria cases and deaths have dropped 50% in 29 countries since 2000 due to the combined effects of long-lasting insecticidal bednets, indoor residual spraying, and artemisinin-based combination therapies (ACTs). This success has raised hopes for malaria eradication and consequently stimulated interest in developing new reagents that block gametocyte transmission such as novel and safe gametocytocidal drugs. However, previous drug development efforts have focused primarily on the asexual parasites that cause symptoms, but not malaria transmission. Consequently, patients can remain infectious for weeks after the clearance of asexual parasites and clinical symptoms. To be transmitted from person to person via a mosquito, the parasites must switch from asexual to sexual development and produce male and female gametocytes. Malaria gametocytes consist of five stages (I, II, III, IV and V). The late stage gametocytes (III, IV and V) are difficult to be cultured in vitro and the long lifespan of mature gametocytes allows them being transmitted from host to mosquitoes unless they are completely eliminated by gametocytocidal agents. To identify gametocytocidal compounds which are capable of killing late stage P. falciparum gametocytes, a high throughput gametocyte viability assay was employed. This assay uses oxidoreduction indicator, alamarBlue, as a general measure of metabolic activity of gametocytes. Within live cells, the nonfluorescent resazurin is reduced to resorufin, a bright red fluorescence dye. Fluorescence decreases upon treatment of gametocytocidal compounds. P. falciparum gametocyte (3D7 strain) was used in this study.
The 1536-well gametocycidal viability assay was based on the previous method of Tanaka et al. Stage III-V gametocytes were tested against three compound libraries, including 4265 compounds from NCGC pharmaceutical collection, 400 from Malaria Box library, and 550 from an internal collection of kinase inhibitors. Briefly, 2.5 ul/well incomplete medium was dispensed into each well of 1,536-well plates using the Multidrop Combi followed by 23 nl compound transferring using the NX-TR Pintool (WAKO Scientific Solutions, San Diego, CA). Then, 2.5 ul/well of gametocytes was dispensed with a seeding density of 20,000 cells/well using the Multidrop Combi. The assay plates were incubated for 72 h at 37C with 5% CO2. After addition of 5 ul/well of 2X AlamarBlue dye (Life Technologies, cat. no. DAL1100), the plates were incubated for 24 h at 37C with 5% CO2 and then were read in a fluorescence detection mode (Ex = 525 nm, Em = 598 nm) on a ViewLux plate reader (PerkinElmer).
On the % scale 0 is the no-effect control and ±100 the full control effect; potency means the concentration at half of the fitted maximal effect.

Compound | max response | Potency
CCCCOc1cc(C(=O)OCCN(CC)CC)ccc1N | 9.75% | 
CC(C)C(=O)c1c(C(C)C)nn2ccccc12 | -11.3% and 12.6% | 
CC(C)(C)C(=O)NCCCC(=O)O | 2.51% | 
Oc1cccc(O)c1 | -1.48% | 
CCN(CC)C(C)CN1c2ccccc2Sc2ccccc21 (stereo not given) | 2.08% and 2.32% | 
CCOC(=O)c1ccc(O)cc1 | 10.3% | 
CC1CC(OC(=O)C(O)c2ccccc2)CC(C)(C)N1C (stereo not given) | 12.1% and 4.11% | 
COc1ccc(Cl)cc1C(=O)NCCc1ccc(S(=O)(=O)NC(=O)NC2CCCCC2)cc1 | 54% and 5.04% | 
O=C(O)[C@H](O)c1ccccc1 | 17.9% | 
[O-][n+]1cccc(CO)c1 | -4.23% | 
CC(C)c1c(C(=O)Nc2ccccc2)c(-c2ccccc2)c(-c2ccc(F)cc2)n1CC[C@@H](O)C[C@@H](O)CC(=O)O | -14.7% | 
Cc1cc(N)c2ccccc2[n+]1CCCCCCCCCC[n+]1c(C)cc(N)c2ccccc21 |  | 3.98 µM (active)
O=C(Oc1ccccc1C(=O)O)c1ccccc1O | -1.86% | 
Nc1ccc(S(=O)(=O)Nc2nccs2)cc1 | 3.15% | 
Cc1ccc2nc(N)[nH]c(=O)c2c1Sc1ccncc1 | -4.42% | 
OC[C@H]1O[C@@H](O[C@@H]2[C@@H](CO)O[C@](O)(CO)[C@H]2O)[C@H](O)[C@@H](O)[C@H]1O | -3.99% | 
NC(=O)N/N=C/c1ccc([N+](=O)[O-])o1 | 4.19% | 35.5 µM (active)
CCCCN(CCCC)CCCOC(=O)c1ccc(N)cc1 | 0.616% | 
CN(C)CCOC(C)(c1ccccc1)c1ccccn1 (stereo not given) | 7.8% | 
CC(C)(C)[C@]1(O)CCN2C[C@H]3c4ccccc4CCc4cccc(c43)[C@@H]2C1 | 13.6% and 4.8% | 

Compound | max response | Potency
CN1[C@@H]2CC[C@H]1CC(OC(=O)C(O)c1ccccc1)C2 (stereo not given in full) | -8.53% and 3.5% and -4.14% | 
Cc1cccc(Nc2cc(Cl)nc(SCC(=O)O)n2)c1C | -1.09% | 
CC1=C(CC(=O)O)c2cc(F)ccc2/C1=C\c1ccc(S(C)=O)cc1 (stereo not given) | -9.81% and 32% | 
CC1(C)[C@@H]2CC[C@@]1(C)C(=O)C2 | -6.95% | 
COc1ccc2[nH]c(S(=O)Cc3ncc(C)c(OC)c3C)nc2n1 (stereo not given) | -2.18% | 
CC(=O)CCC(=O)O | 13.5% | 
C=Cc1c(C)c2cc3[nH]c(cc4nc(cc5nc(cc1[nH]2)C(C)=C5CCC(=O)O)C(CCC(=O)O)=C4C)c(C)c3C=C | 11.4% and 22% | 
NC(=O)NNc1ccccc1 | 5.12% and -3.42% | 
CC1(C)Oc2ccc(C#N)cc2[C@@H](N2CCCC2=O)[C@@H]1O | -8.5% and 8.76% | 
CC(O)CN(CCN(CC(C)O)CC(C)O)CC(C)O (stereo not given) | 3.97% | 
CCCCCCCCCCCCCCCC(=O)NCCO | -1.98% and 26.2% | 
NC1[C@H]2CN(c3nc4c(cc3F)c(=O)c(C(=O)O)cn4-c3ccc(F)cc3F)C[C@@H]12 (stereo not given in full) | -0.422% | 
CC(=O)OCC(=O)[C@@]1(O)CC[C@H]2[C@@H]3CCC4=CC(=O)CC[C@]4(C)[C@H]3C(=O)C[C@@]21C | -5.84% | 
CC(C)(C)c1onc(OCP(=O)(O)O)c1CC(N)C(=O)O (stereo not given) | 18.1% | 
O=C(O)CC(O)C(=O)O (stereo not given) | -0.517% | 
NS(=O)(=O)c1cc2c(cc1Cl)NC(CSCc1ccccc1)=NS2(=O)=O | -8.8% | 
CCCCN1CCCC[C@H]1C(=O)Nc1c(C)cccc1C | 12.1% | 
C[C@@H]1CC[C@@]2(OC1)O[C@H]1C[C@H]3[C@@H]4CC[C@H]5C[C@@H](O)CC[C@]5(C)[C@H]4CC(=O)[C@]3(C)[C@H]1[C@@H]2C | -9.03% | 
O=C1NS(=O)(=O)c2ccccc21 | 5.05% | 
